Shn3 3UTR inh – reduces Shn3 3'UTR luciferase signal in osteoblasts; Clone20 osteoblast Shn3 3'UTR firefly luciferase, 24 h; inhibition, % at 12.5 µM; 360,000 tested, 0.52% active; AID 588674;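 active = mean inhibition of at least 75% with every replicate also reaching 75%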
LMP1 NFkB inh – reduces LMP1-driven NF-kappaB luciferase signal; LMP1-induced NF-kappaB luciferase reporter cells, luminescence; inhibition, % at 12.5 µM; 350,000 tested, 0.69% active; in the data active = inhibition above about 41%
NSD2 HMT inh – blocks human histone methyltransferase NSD2; AID 743445; NSD2 peptide methylation, AlphaScreen, 120 min; 310,000 tested, 0.54% active; inhibition, % at 12.5 µM; in the data active = inhibition above about 50%
Target sequence (O96028 whole entry, looked up): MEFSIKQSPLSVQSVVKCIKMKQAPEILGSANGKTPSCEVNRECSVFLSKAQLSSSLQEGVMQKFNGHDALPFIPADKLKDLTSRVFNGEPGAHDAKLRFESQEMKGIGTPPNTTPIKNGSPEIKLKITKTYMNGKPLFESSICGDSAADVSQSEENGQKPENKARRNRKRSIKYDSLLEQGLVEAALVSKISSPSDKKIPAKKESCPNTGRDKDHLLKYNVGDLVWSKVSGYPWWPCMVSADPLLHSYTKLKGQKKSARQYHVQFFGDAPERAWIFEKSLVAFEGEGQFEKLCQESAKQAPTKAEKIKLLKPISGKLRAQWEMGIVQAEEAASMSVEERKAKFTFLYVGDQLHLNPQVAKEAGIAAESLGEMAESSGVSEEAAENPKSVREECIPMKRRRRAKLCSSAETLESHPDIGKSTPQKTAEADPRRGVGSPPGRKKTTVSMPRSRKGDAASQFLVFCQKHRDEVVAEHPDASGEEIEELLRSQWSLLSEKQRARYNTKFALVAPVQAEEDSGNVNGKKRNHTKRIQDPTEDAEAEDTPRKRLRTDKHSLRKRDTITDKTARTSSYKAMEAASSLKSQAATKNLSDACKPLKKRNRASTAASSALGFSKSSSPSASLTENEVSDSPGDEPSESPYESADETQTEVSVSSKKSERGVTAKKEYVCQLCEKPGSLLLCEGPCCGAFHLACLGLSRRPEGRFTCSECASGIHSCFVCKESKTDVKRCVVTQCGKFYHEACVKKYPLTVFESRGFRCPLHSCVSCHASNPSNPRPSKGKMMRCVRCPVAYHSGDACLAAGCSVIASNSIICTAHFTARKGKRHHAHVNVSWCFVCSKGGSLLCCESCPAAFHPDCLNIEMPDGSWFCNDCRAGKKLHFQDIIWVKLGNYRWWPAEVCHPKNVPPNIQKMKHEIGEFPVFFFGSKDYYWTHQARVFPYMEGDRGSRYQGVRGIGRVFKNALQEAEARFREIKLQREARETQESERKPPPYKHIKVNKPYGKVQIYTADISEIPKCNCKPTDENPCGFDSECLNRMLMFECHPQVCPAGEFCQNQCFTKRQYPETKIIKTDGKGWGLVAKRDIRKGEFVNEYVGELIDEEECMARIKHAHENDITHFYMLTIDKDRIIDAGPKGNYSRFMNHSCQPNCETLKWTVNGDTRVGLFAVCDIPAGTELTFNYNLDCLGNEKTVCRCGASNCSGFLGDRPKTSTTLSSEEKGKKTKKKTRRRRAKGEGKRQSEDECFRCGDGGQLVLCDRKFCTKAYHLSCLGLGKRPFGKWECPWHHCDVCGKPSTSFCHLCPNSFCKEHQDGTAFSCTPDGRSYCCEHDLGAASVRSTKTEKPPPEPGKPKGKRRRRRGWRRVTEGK
N-glyco inh – N-linked glycosylation inhibition | D54 ERlucT glycosylation luciferase reporter, 24 h; percent of 100 nM tunicamycin response | 360,000 tested, 0.23% active | AID 588692 | reporter increase, % at 12.5 µM;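 active = mean luciferase reporter signal, scaled so untreated is 0 and the glycosylation-blocking control 100, at or above a set limit in every replicate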;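 note: luciferase carries N-glycosylation sites so blocking glycosylation raises the light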
Env fusion inh – HIV envelope-mediated fusion inhibition; inhibition, % at 12.3 µM; HeLa-JRFL Env/CEM21 cell fusion, luciferase; 360,000 tested, 1.1% active;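 active = mean replicate inhibition score of at least 50 and every replicate individually at or above 50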
PAX8 inh HTS – PAX8 transcriptional activity inhibition; inhibition, % at 12.6 µM; RMG-I TPO-luciferase reporter, SteadyGlo, 24 h; 360,000 tested, 1.2% active;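 active = mean replicate inhibition at least 60% with every replicate also reaching 60%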;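 note: luciferase light reporting Pax8 driven TPO promoter activity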
Numbers stand for hits; – = inactive; ? = inconclusive; · = no result shown; ! = not active in a repeat; [ ] = another dose, or the depositor's remark. A selection: hits, their analogues and other compounds. The true share with any hit is near 2.8%.

SMILES	Shn3 3UTR inh	LMP1 NFkB inh	NSD2 HMT inh	N-glyco inh	Env fusion inh	PAX8 inh HTS
C[C@H]1CCCCO[C@H](CN(C)C(=O)Nc2ccccc2)[C@@H](C)CN([C@@H](C)CO)C(=O)c2cc(NS(=O)(=O)c3cccs3)ccc2O1	·	·	·	·	–	–
COc1ccccc1CNS(=O)(=O)c1ccc(-c2cnc(C3CC3)o2)cc1	–	45.5	–	–	–	–
Nc1cccc2cc(S(=O)(=O)O)ccc12	–	–	128.7	–	–	–
COc1ccccc1-n1c(-c2ccccc2)n[nH]c1=S	–	46.4	–	–	–	–
Cc1cccc2cc3c(N)c(C#N)sc3nc12	–	–	–	–	91	·
CS(=O)(=O)c1ccc(-c2cc(NC=O)c3ncc(-c4ccc(F)cc4)n3c2)cc1	–	·	–	–	–	68.4
Cc1ccc(S(=O)(=O)N(C)C[C@H]2OCCCC[C@H](C)Oc3ccc(NS(=O)(=O)c4ccc(F)cc4)cc3C(=O)N([C@@H](C)CO)C[C@@H]2C)cc1	·	·	·	·	–	71.8
C[C@H]1CCCCO[C@@H](CN(C)Cc2ccccc2)[C@@H](C)CN([C@@H](C)CO)C(=O)c2cc(NC(=O)C3CCCCC3)ccc2O1	·	·	·	·	–	–
C[C@@H]1CN([C@@H](C)CO)C(=O)c2cc(-c3cccnc3)cnc2O[C@@H]1CN(C)C(=O)c1cccc(F)c1	·	·	·	·	–	·
CCC(C)(C)c1ccc(OCCCC[n+]2cccc(C)c2)c(C(C)(C)CC)c1	88	–	–	–	129	71
CC[n+]1ccc(/C=C2\Sc3ccccc3N2CCCS(=O)(=O)[O-])c2ccccc21	–	–	·	–	–	–
O=C1CCCC2=C1C(c1cccs1)Nc1ccccc1N2 (stereo not given)	–	–	–	–	87	–
COCOCCn1cc(CN2CCS(=O)(=O)N(Cc3ccc(-c4ccc(Cl)cc4)cc3)C(C)C2=O)nn1 (stereo not given)	–	–	·	–	57.4	–
O=C1CC(Sc2ncccn2)C(=O)N1c1ccccc1 (stereo not given)	–	–	–	–	–	–
Cc1ccc(-c2nn3c(C)nnc3s2)cc1NC(=O)c1ccc(-c2cccc(Cl)c2)o1	–	–	–	–	–	–
C[C@@H]1CN([C@@H](C)CO)C(=O)c2cccc(NS(=O)(=O)c3ccccc3)c2O[C@H]1CN(C)Cc1ccc(Cl)c(Cl)c1	·	·	·	·	–	–
Cc1cccc2c(=O)c(C(=O)NCCc3ccccc3)c[nH]c12	–	–	–	–	–	–
COc1cccc(NC(=O)C[C@H]2CC[C@H]3[C@H](COc4ccc(NC(=O)C5CCCCC5)cc4C(=O)N3C)O2)c1	·	·	·	·	–	–
CN(Cc1ccc(F)cc1)C(=O)c1cccc(S(=O)(=O)N2CCN(c3ccc(F)cc3)CC2)c1	–	–	–	–	56.7	–
O=c1[nH]c(=O)n(Cc2ccc(Oc3ccccc3)cc2)cc1Br	–	–	–	–	–	–
COc1ccc(S(=O)(=O)N(C)C[C@@H]2Oc3ncc(/C=C/c4ccccc4)cc3C(=O)N([C@H](C)CO)C[C@@H]2C)cc1	·	·	·	·	55![16.7 µM]	–
CCCCOc1ccc(Br)cc1/C(C)=N/NC1=NCCN1	88.1	–	–	–	·	·
O=C(NCC1CCCO1)/C(=C\c1cccc([N+](=O)[O-])c1)NC(=O)c1ccccc1 (stereo not given)	–	–	–	–	–	–
C[C@@H]1CN([C@H](C)CO)C(=O)Cc2cc(NS(=O)(=O)c3ccccc3)ccc2O[C@@H]1CN(C)C(=O)NC1CCCCC1	·	·	·	·	·	–
C[C@H](CO)N1C[C@H](C)[C@@H](CN(C)C)Oc2ccc(NS(C)(=O)=O)cc2CC1=O	·	·	·	·	·	–
SMILES	Shn3 3UTR inh	LMP1 NFkB inh	NSD2 HMT inh	N-glyco inh	Env fusion inh	PAX8 inh HTS
CCS(=O)(=O)Nc1ccc2c(c1)C(=O)N(C)C[C@H](OC)[C@@H](C)CN(C(=O)C1CCC1)[C@H](C)CO2	·	·	·	·	61[16.7 µM]	–
COCCCN=C1NN=C(c2cc(C)n(Cc3ccccc3Cl)c2C)CS1	–	–	53	–	–	–
COc1cccc(S(=O)(=O)N2C[C@H](O)COC[C@@H]3O[C@H](CC(=O)N4CCN(C)CC4)CC[C@H]32)c1	·	·	·	·	·	–
O=S(=O)(N[C@@H]1CC[C@H](CCn2cc(-c3cccnc3)nn2)O[C@@H]1CO)c1ccc(Cl)cc1	·	·	·	·	–	–
C=CCOc1ccc(/C=C/C(=O)OCC(=O)NCC2CCCCC2)cc1	–	–	–	–	–	–
Cc1cccc(NC(=O)CCc2ccc(N3C(N)=NC(N)=NC3(C)C)cc2)c1	–	–	–	–	–	65
O=S1(=O)CCO[C@H]2Cc3ccccc3[C@H]2N1Cc1cccc(C(F)(F)F)c1	–	–	·	–	66	–
CC1=NN(c2ccccc2)C(=O)/C1=C\C=C\c1ccccc1	–	·	–	–	–	–
O=C(O)c1cn2c3c(ccc(Cl)c3c1=O)OCC2	–	51	–	–	–	–
O=C1N=C(N2CCN(c3cccc4ccccc34)CC2)S/C1=C/c1cccs1	–	78	–	–	·	·
O=C(c1ccc(Cl)cc1)N1CCN(CCOc2ccccc2)CC1	–	47	–	–	–	–
CC(C)(C)c1ccc(SC2=C[C@@]3(O)CC[C@@H](O)[C@@](Sc4ccc(C(C)(C)C)cc4)(C2=O)[C@H]3O)cc1	·	·	·	·	–	85
Cc1cc(C(=O)NC2CCCc3c2cnn3-c2ccc(C(C)(C)C)cc2)nn1C (stereo not given)	–	–	–	–	82.2	–
COc1ccccc1-c1cn(CC[C@H]2CC[C@H](NC(=O)C3CCC3)[C@H](CO)O2)nn1	·	·	·	·	–	–
CCCC#Cc1cnc2c(c1)C(=O)N([C@H](C)CO)C[C@H](C)[C@@H](CN(C)C(=O)Cc1cccnc1)O2	·	·	·	·	–	·
COc1ccc(CN(C)C[C@H]2OCCCC[C@@H](C)Oc3ccc(NS(=O)(=O)c4ccc(OC)cc4)cc3C(=O)N([C@H](C)CO)C[C@@H]2C)cc1	·	·	·	·	–	–
CCN(CC)c1ccc(C2NC(=O)c3ccccc3N2)cc1 (stereo not given)	–	43	·	–	–	?
CCC(=O)N(C)C[C@H]1Oc2cc(C#CCN(C)C)ccc2S(=O)(=O)N([C@@H](C)CO)C[C@H]1C	·	·	·	·	–	·
C[C@@H]1CN([C@H](C)CO)S(=O)(=O)c2ccc(C#CC3CCCC3)cc2O[C@H]1CN(C)Cc1cccnc1	·	·	·	·	–	87
CC(C)CC(NS(=O)(=O)c1ccc2c(c1)oc(=O)n2C)C(=O)NC1CCCc2ccccc21 (stereo not given)	–	–	·	–	58.2	–
CCN(CC)CCOc1c(Br)ccc2c1sc1nc3n(c(=O)c12)CCC3	–	–	–	67.5	–	–
CC(=O)N1c2ccc(S(=O)(=O)N3CCC(C(=O)Nc4cccc(F)c4)CC3)cc2CC1C (stereo not given)	86.4	–	–	–	–	–
C[C@@H]1CN([C@H](C)CO)C(=O)c2cc(NS(=O)(=O)c3ccc(F)cc3)ccc2O[C@@H]1CN(C)Cc1ccc(C(F)(F)F)cc1	·	·	·	·	–	115
CN(Cc1ccc(F)cc1)C(=O)c1cccc(S(=O)(=O)N2CCN(Cc3ccccc3)CC2)c1	–	–	–	–	–	–
CN(C)CC(=O)N[C@H]1CC[C@@H](CCNC(=O)C2CCCCC2)O[C@@H]1CO	·	·	·	·	–	–
COc1cc2c(cc1OC)[C@@]13ON=C(c4ccc(OCCO)cc4)[C@@H]1CCN3CC2	·	·	·	·	–	·
Cc1ccc(S(=O)(=O)N(C)C[C@H]2Oc3ccc(NC(=O)Nc4ccc(C(F)(F)F)cc4)cc3CC(=O)N([C@H](C)CO)C[C@@H]2C)cc1	·	·	·	·	–	82
Cc1ccc(S(=O)(=O)Nc2cccc3c2O[C@H](CN(C)Cc2ccc(Cl)c(Cl)c2)[C@H](C)CN([C@H](C)CO)C3=O)cc1	·	·	·	·	85[16.7 µM]	–

High-throughput results deposited in PubChem BioAssay by Broad Institute.
